dFosB act: mouse delta FosB homodimer activation | activation, % at 25 µM | P13346 | purified delta FosB, TAMRA-CDK5 oligo fluorescence polarization; percent of positive-control signal above neutral wells | 340,000 tested, 0.99% active;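 active = mean activation above about 17%, with every replicate also reaching it, limit read from the data, passing the limit was not always enough; inconclusive = only one of the two conditions met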
HSF1 inh: HSF1 inhibition; NIH3T3-HGL HSE-luciferase, MG132-induced, luminescence 8 h; hits give low values; activity change, negative = inhibition, % at 7.5 µM (by protocol); 300,000 tested, 0.77% active;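 active = more than half of replicate wells show activity change below -50%, luminescence cut by over half; inconclusive = some wells, but at most half, below -50%; inactive = no replicate well below -50%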;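 note: luciferase reports HSF-1 transcriptional activity via heat shock element; 0% = median of DMSO wells and -100% = zero luminescence signal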
Platelet DG rel: platelet dense granule release activity. 300,000 tested, 0.22% active. inhibition, %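 (compounds screened at 7.5 µM in platelet-rich plasma)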. human platelet-rich plasma, SFLLRN dense granule ATP release, luminescence;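 active = mean replicate score, as percent of positive control, at or above 50; inconclusive = mean below 50 but at least one replicate at or above 50; inactive = mean and every replicate below 50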
HSP90 refold inh: inhibitors of HSP90 luciferase refolding in rabbit reticulocyte lysate; luciferase refolding luminescence, 3 h; inhibition, % at 5.6 µM; 290,000 tested, 0.91% active; AID 1789;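 active = inhibition above the screen-wide mean plus 3 SD, computed separately per campaign, cut at about 16% in these data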;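 note: 0% = DMSO wells and 100% = 60 µM geldanamycin wells; inhibitors lower the luminescence because luciferase stays unfolded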
HSF1 activator: increases HSF-1 driven luciferase reporter signal. NIH3T3-HGL HSF-1 luciferase reporter, MG132, 8 h; 100% = twice DMSO control signal. activation, % at 9 µM. 300,000 tested, 1.7% active. AID 504408;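 active = mean replicate activation of at least 50% with a set share of replicates each reaching 50%; inconclusive = only one of those two conditions met; inactive = mean below 50% and too few replicates reaching it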;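 note: 0% = median of the neutral control wells and 100% = twice that signal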
MPTP inh: blocks calcium-induced mitochondrial swelling; isolated mouse mitochondria, Ca2+ swelling absorbance, 30 min; inhibition, % at 10 µM; 360,000 tested, 1.4% active; AID 602449;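 active = inhibition of 50% or more, scaled per plate between neutral and stimulator controls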;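 note: 0% = DMSO wells given calcium and 100% = 1 mM EGTA wells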
HSP90 inh confirm: confirmation of HSP90 inhibitors | shares compounds with HSP90 refold inh | 2,300 tested, 64% active | inhibition, % at 5.9 µM | AID 1846 | rabbit reticulocyte lysate, luciferase refolding luminescence, 3 h; in the data active = inhibition above about 18%;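 note: 0% = vehicle wells and 100% = reference inhibitor wells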
FLuc counter: blocks native firefly luciferase in HSP90 counter-screen. shares compounds with HSP90 refold inh. purified native firefly luciferase, luminescence. inhibition, % at 5.9 µM. 2,300 tested, 48% active. AID 1847;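 active = inhibition above the mean inhibition of all tested sample wells plus 3 SD, cut at about 10% in these data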;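 note: 0% = DMSO with luciferase and 100% = wells lacking luciferase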
Target sequence (P08659 whole entry, looked up): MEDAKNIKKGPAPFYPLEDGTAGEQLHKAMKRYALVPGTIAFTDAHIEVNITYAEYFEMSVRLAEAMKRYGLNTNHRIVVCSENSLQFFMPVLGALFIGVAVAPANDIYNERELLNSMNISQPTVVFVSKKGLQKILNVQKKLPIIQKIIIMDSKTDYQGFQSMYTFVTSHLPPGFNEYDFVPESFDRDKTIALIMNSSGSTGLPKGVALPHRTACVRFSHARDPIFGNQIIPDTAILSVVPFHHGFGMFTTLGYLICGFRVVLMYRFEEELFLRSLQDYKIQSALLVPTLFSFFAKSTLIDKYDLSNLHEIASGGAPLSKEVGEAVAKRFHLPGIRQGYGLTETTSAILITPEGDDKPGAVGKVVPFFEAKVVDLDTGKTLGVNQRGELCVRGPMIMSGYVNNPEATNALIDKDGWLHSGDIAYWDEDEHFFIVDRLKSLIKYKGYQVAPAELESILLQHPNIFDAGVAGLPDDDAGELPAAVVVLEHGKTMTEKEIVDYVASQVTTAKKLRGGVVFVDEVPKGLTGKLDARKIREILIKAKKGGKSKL
Numbers without * were called inactive; ? = inconclusive; / = no result shown. A selection: hits, their analogues and other compounds. The true share with any hit is near 4.9%.

SMILES	dFosB act	HSF1 inh	Platelet DG rel	HSP90 refold inh	HSF1 activator	MPTP inh	HSP90 inh confirm	FLuc counter
COc1cccc(C2=Nc3cccc4cccc(c34)N2)c1	8	-2	5	3	-8	10	/	/
COc1ccccc1OC(C)C(=O)N1CC(=O)Nc2ccccc21 (configuration not stated)	0	2	-1	1	33	-1	/	/
CCN(CC)S(=O)(=O)c1ccc(C(=O)OCC(=O)c2ccc3c(c2)NC(=O)CO3)cc1	-2	/	-1	-1	/	2	/	/
O=C(NCCSc1ccccc1)c1ccc(Br)cc1	2	28	-2	1	45	2	/	/
CC(=NCc1ccco1)c1c(C)[nH]n(-c2nc3ccccc3s2)c1=O	-4	/	-4	32*	/	1	50*	16*
C/C(=N\Nc1ccc(C(=O)O)cc1)c1ccc(Cl)s1	-5	1	15	22*	-1	-1	29*	22*
COc1ccccc1N1CCN(C(=S)Nc2cccc(C)c2)CC1	-10	?	-3	27*	-48	2	29*	1
Cc1ccc(C(=O)c2oc3ccccc3c2NC(=O)c2cc(-c3cc(C)ccc3O)n[nH]2)cc1	1	1	3	4	1	6	/	/
COc1cc(-c2cc(=O)c3ccc(O)cc3o2)cc(OC)c1OC	/	/	/	/	/	0	/	/
O=C(Nc1nccs1)c1sc2ccccc2c1Cl	-11	-2	8	23*	28	6	50*	45*
O=C(Nc1ccc2ccccc2c1)c1ccc(Cl)cc1	-5	-7	-6	23*	-3	0	37*	17*
Cc1ccc2oc(/N=C(\N)NC(=O)C3CC3)nc2c1	-12	2	1	27*	21	17	48*	40*
COc1cccc(NC(=O)c2ccc3c(c2)OCO3)c1	1	18	12	29*	35	0	20*	4
O=C(O)c1cccc(-n2c(O)c(C=C3N=c4ccccc4=N3)sc2=S)c1	0	-26	0	47*	-26	3	66*	-2
O=C(OCC(=O)c1c[nH]c2ccccc12)c1ccco1	-6	13	-5	-1	39	-2	/	/
NC(=O)CC(NC(=O)c1ccccc1)c1ccc(N2CCCCCCC2)c([N+](=O)[O-])c1 (configuration not stated)	3	-1	3	-1	-23	0	/	/
CS(=O)(=O)N1CCC(Oc2cccc(C(=O)NCCCC3CCCC3)c2)CC1	-17	3	-11	29*	12	2	-7	-11
CCc1nnc(N/N=C/c2ccc(N3CCC(C)CC3)c([N+](=O)[O-])c2)n1N	-5	-21	-5	21*	-42	-1	-2	-1
O=C1/C(=C/Nc2ccc3c(c2)OCO3)CCc2ccccc21	-13	-44	?	38*	-46	6	86*	72*
CCOC(=O)c1cnc(Nc2nc3ccccc3o2)nc1C	-10	-23	17	18*	-35	-2	86*	75*
CCOc1cc(/C=N/NC(=O)CN2CCOCC2)ccc1OCc1ccccc1	4	13	9	0	5	0	/	/
CCOC(=O)[C@@H]1[C@H]2COc3cc(OC)ccc3[C@@H]2N2C(=O)N(c3ccccc3)C(=O)[C@@]12C	-1	/	/	/	/	0	/	/
CC(C)(C)C(=O)Nc1ccc(C(=O)COC(=O)c2ccccn2)cc1	-10	/	/	/	/	0	/	/
CC1=C(Sc2nc3ccccc3[nH]2)C(=O)NC(C)(C)C1	-1	14	5	3	60*	-1	/	/
COc1cccc(/C=N/Nc2nccnc2Cl)c1O	-9	9	84*	55*	17	1	72*	59*
SMILES	dFosB act	HSF1 inh	Platelet DG rel	HSP90 refold inh	HSF1 activator	MPTP inh	HSP90 inh confirm	FLuc counter
CCOC(=O)c1c(-c2ccc(C)o2)csc1NC(=S)NC(=O)c1ccccc1Br	-15	82	-15	21*	85*	0	5	-6
Cc1cccc(CC(=O)N2CCC(N3CCC(C(=O)N4CCOCC4)CC3)CC2)c1	-3	-8	-12	51*	-1	-2	-7	-8
O=c1c(C=NCc2cccnc2)c(C(F)(F)F)[nH]n1-c1nc2ccccc2s1	-12	2	3	42*	30	2	35*	11*
CN(N)c1ccc2c(C(F)(F)F)cc(C(F)(F)F)nc2n1	-4	4	-5	-2	0	0	/	/
Cc1nn(CC(=O)NCCc2cccs2)c(=O)c2nn(-c3ccccc3)c(C)c12	-11	3	-1	6	5	1	/	/
COCc1cc(=O)n2[nH]c(C(C)(C)C)cc2n1	3	0	-4	-1	17	2	/	/
O=C1C2CCCN2C(=S)N1c1ccccc1 (configuration not stated)	2	-9	3	49*	-8	0	-8	-14
O=S(=O)(NC(=NCc1ccccc1)c1ccc(F)cc1)c1ccc(Cl)cc1	-9	-1	6	1	-8	-1	/	/
CCCCN(C)S(=O)(=O)c1c(C)[nH]c(=O)[nH]c1=O	0	-12	7	25*	2	1	1	-7
COc1ccc(C(=O)Nc2ccc3c(c2)OCCO3)cc1	6	/	/	28*	/	0	46*	27*
O=C(c1cnccn1)N(Cc1ccco1)C1(C(=O)NC2CCCC2)CCCCC1	-3	3	2	4	0	0	/	/
c1ccc2[nH]c(CSc3nnc(-c4ccncc4)o3)nc2c1	3	-46	7	-1	-48	-1	/	/
CCOC(=O)c1csc(NC(=O)c2ccc3c(c2)OCCO3)n1	-22	16	-21	57*	26	-1	84*	-12
Clc1ccc(-n2ncc3c(N4CCCC4)ncnc32)cc1	-2	1	-5	31*	-12	-3	62*	58*
Cc1[nH]n(-c2ccccc2)c(=O)c1N=Nc1ccc(C(=O)O)cc1	1	-7	-6	36*	3	0	34*	-17
Cc1cc2ncc(-c3ncc(C(F)(F)F)cc3Cl)cn2n1	-4	-5	7	18*	12	1	67*	55*
Cc1cc(C)c(/C=N/NC(=O)c2nnn(-c3nonc3N)c2CN2CCC(C)CC2)c(C)c1	-24	0	1	2	0	1	/	/
COCCn1c(=N)c(C(=O)NCCc2ccccc2)cc2c(=O)n3cccc(C)c3nc21	-2	/	5	-2	/	-2	/	/
CC(C)(C)c1ccc(Cn2ccc(-c3ccc4c(c3)OCO4)n2)cc1	-6	18	-5	-3	25	7	/	/
